The source of these data is PubChem BioAssay (Tox21).

Where “and” joins values, the source holds several entries; their conditions need not be identical. Identical values can stand only once. Calls of active or inactive are those of the source. Unless noted, the call rests on the fitted dose curve; in most records, active means well fitted curve in the direction sought with a large enough effect in the repeat runs; inconclusive means weak or mixed curves; inactive means no such curve, though single readings can be large; an effect the other way counts as inactive or inconclusive.

Experiment [1] is described as follows: qHTS assay to identify small molecule antagonists of the glucocorticoid receptor (GR) signaling pathway - cell viability counter screen (AID 720693). Further: nearly all actives have a fitted effect of over 55% in size.
Experiment [2] can be described thus: qHTS assay for identifying genotoxic compounds that show differential cytotoxicity against isogenic chicken DT40 cell lines with known DNA damage response pathways - wild type cell line (AID 743012). Further: nearly all actives have a fitted effect of over 60% in size. Further: potency means the concentration at half of the fitted maximal effect. Put shortly:
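Viability by ATP luminescence (CellTiter-Glo, 30 min RT) after 40 h compound treatment at 37 C/5% CO2, using 300 parental DNA repair-proficient DT40 cells per well.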
(qHTS replaces the single test concentration by a dilution series.)

The nature of experiment [3]: qHTS assay for identifying genotoxic compounds that show differential cytotoxicity against isogenic chicken DT40 cell lines with known DNA damage response pathways - Rev3 mutant cell line (AID 743014). Further: nearly all actives have a fitted effect of over 55% in size. Further: potency means the concentration at half of the fitted maximal effect.
Experiment [4] is described as follows: qHTS assay for identifying genotoxic compounds that show differential cytotoxicity against isogenic chicken DT40 cell lines with known DNA damage response pathways - Rad54/Ku70 mutant cell line (AID 743015). Further: nearly all actives have a fitted effect of over 60% in size. Further: potency means the concentration at half of the fitted maximal effect.
The nature of experiment [5]: qHTS assay to identify small molecule antagonists of the androgen receptor (AR) signaling pathway - cell viability counter screen (AID 743033; further: nearly all actives have a fitted effect of over 45% in size).
Experiment [6] deals with Androgen receptor (Homo sapiens) (UniProt P10275). Kind of experiment: qHTS assay to identify small molecule antagonists of the androgen receptor (AR) signaling pathway (AID 743035; active means well fitted inhibition curve with a large enough effect in the signal ratio in the repeat runs, not every such curve was filed as active; inconclusive means weak or mixed curves, or effect the other way; inactive means no such curve, though single readings can be large or run the other way; the % refers to the signal ratio). The method in brief:
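Antagonist mode: AR-bla HEK293 cells co-treated with test compounds and agonist R1881 for 16 h at 37C, 5% CO2. Beta-lactamase activity read as FRET fluorescence after 2 h room-temperature substrate loading.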

The target is the same in experiment [7]. Put plainly: qHTS assay to identify small molecule agonists of the androgen receptor (AR) signaling pathway (AID 743036; active means well fitted activation curve with a large enough effect in the signal ratio in the repeat runs, with a control signal flat, not every such curve was filed as active; inconclusive means weak or mixed curves, or effect the other way; inactive means no such curve, though single readings can be large or run the other way; the % refers to the signal ratio). The method in brief:
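Fluorescence from a beta-lactamase FRET substrate served as read-out in AR-UAS-bla GripTite HEK293 cells. Cells were treated with DMSO-dissolved compounds for 16 h at 37C, then with LiveBLAzer B/G substrate for 2 h at room temperature.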

For experiment [8] the target is unchanged. Put plainly: qHTS assay to identify small molecule agonists of the androgen receptor (AR) signaling pathway using the MDA cell line (AID 743040; further: nearly all actives have a fitted effect of over 20% in size). The method in brief: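 Agonist activity is measured as luciferase luminescence in human MDA-kb2 cells whose MMTV reporter responds to both AR and GR. Compounds in DMSO incubate 16 h at 37C, 0% CO2, and ONE-Glo is read after 30 min.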

A short description of experiment [9]: qHTS assay to identify small molecule antagonists of the androgen receptor (AR) signaling pathway using the MDA cell line - cell viability counter screen (AID 743041; further: nearly all actives have a fitted effect of over 45% in size). Put shortly:
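qHTS viability read-out; MDA-kb2 AR-luc; R1881-stimulated; 16 h exposure at 37C, 0% CO2; CellTiter-Fluor, 30 min; fluorescence intensity.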

Experiment [10] deals with Androgen receptor (Homo sapiens) (UniProt P10275). Put plainly: qHTS assay to identify small molecule antagonists of the androgen receptor (AR) signaling pathway using the MDA cell line (AID 743042; further: nearly all actives have a fitted effect of over 55% in size). The method in brief: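 MDA-kb2 cells (human breast carcinoma, stably carrying an MMTV-luciferase reporter responsive to AR and GR) were plated at 3,000 cells/well and preincubated 5 hr at 37C, then given compound plus R1881 agonist for 16 h. ONE-Glo luminescence was read.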
Androgen receptor (Homo sapiens), sequence (P10275 whole entry, looked up): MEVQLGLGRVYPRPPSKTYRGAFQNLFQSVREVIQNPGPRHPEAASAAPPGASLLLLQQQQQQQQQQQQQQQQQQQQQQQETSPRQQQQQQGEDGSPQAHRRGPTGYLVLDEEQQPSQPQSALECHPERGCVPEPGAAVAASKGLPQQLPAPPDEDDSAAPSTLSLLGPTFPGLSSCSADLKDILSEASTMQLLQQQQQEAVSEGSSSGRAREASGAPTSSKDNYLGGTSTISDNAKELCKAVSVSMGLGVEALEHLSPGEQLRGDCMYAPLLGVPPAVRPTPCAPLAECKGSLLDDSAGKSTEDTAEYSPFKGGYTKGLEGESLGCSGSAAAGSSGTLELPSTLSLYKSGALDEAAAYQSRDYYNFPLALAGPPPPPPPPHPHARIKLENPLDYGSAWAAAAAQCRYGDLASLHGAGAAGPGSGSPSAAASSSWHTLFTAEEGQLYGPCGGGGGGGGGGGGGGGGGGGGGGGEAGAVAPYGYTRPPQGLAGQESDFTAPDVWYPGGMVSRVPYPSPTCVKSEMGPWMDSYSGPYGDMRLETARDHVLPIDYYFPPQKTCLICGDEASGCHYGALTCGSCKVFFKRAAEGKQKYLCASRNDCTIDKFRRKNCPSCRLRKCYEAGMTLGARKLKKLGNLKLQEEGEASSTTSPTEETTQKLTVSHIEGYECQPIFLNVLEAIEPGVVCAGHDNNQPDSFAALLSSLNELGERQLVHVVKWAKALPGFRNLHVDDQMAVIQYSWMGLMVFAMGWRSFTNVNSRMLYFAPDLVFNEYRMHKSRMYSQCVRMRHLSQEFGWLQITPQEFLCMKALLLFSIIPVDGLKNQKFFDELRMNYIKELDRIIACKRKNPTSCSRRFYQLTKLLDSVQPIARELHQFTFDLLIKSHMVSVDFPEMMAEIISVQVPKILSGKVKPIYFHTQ

A short description of experiment [11]: qHTS assay to identify small molecule antagonists of the thyroid receptor (TR) signaling pathway - cell viability counter screen (AID 743064). Further: nearly all actives have a fitted effect of over 50% in size. The method in brief:
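Fluorescence from CellTiter-Fluor, added after 23.5 h exposure at 37 °C, reported viability of GH3.TRE-Luc cells co-treated with compound and 1 nM T3. Measured in the same wells as the luciferase TR readout.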

Experiment [12] is described as follows: qHTS assay to identify small molecule antagonists of the thyroid receptor (TR) signaling pathway (AID 743065). Further: nearly all actives have a fitted effect of over 55% in size. Further: potency means the concentration at half of the fitted maximal effect. Put shortly:
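GH3.TRE-Luc rat pituitary cells carrying two TR response elements driving luciferase were plated for 4 h, given compound plus 1 nM T3 (final), and incubated 23.5 h at 37 C. ONE-Glo luminescence measured reporter inhibition; CellTiter-Fluor fluorescence tracked cytotoxicity.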

Experiment [13] concerns thyroid hormone receptor (rat, GH3 cells). Kind of experiment: qHTS assay to identify small molecule agonists of the thyroid receptor (TR) signaling pathway (AID 743066; calls by dose curve).
Experiment [14] can be described thus: qHTS assay to identify small molecule antagonists of the estrogen receptor alpha (ER-alpha) signaling pathway - cell viability counter screen (AID 743074; calls by dose curve; further: nearly all actives have a fitted effect of over 45% in size).
A short description of experiment [15]: qHTS assay to identify small molecule antagonists of the estrogen receptor alpha (ER-alpha) signaling pathway using the BG1 cell line - cell viability counter screen (AID 743081).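 Further: compound given together with 17beta-estradiol as the ER stimulus; series mostly up to about 70 µM; nearly all actives have a fitted effect of over 45% in size.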
The next experiment concerns the target Aromatase (Homo sapiens) (UniProt P11511). Put plainly: qHTS assay to identify aromatase inhibitors (AID 743083).
For experiment [16], the target named is Estrogen receptor (Homo sapiens) (UniProt P03372). Kind of experiment: qHTS assay to identify small molecule antagonists of the estrogen receptor alpha (ER-alpha) signaling pathway (AID 743069; active means well fitted curve in the direction sought with a large enough effect in the signal ratio in the repeat runs, not every such curve was filed as active; inconclusive means weak or mixed curves, or effect the other way; inactive means no such curve, though single readings can be large or run the other way; the % refers to the signal ratio; further: potency means the concentration at half of the fitted maximal effect). Put shortly: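 Screening used a UAS-driven beta-lactamase reporter integrated into HEK293 cells expressing ER-alpha, stimulated with 17beta-estradiol alongside test compounds over 18 hr at 37C; signal came from LiveBLAzer B/G FRET fluorescence.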
Estrogen receptor (Homo sapiens), sequence (P03372 whole entry, looked up): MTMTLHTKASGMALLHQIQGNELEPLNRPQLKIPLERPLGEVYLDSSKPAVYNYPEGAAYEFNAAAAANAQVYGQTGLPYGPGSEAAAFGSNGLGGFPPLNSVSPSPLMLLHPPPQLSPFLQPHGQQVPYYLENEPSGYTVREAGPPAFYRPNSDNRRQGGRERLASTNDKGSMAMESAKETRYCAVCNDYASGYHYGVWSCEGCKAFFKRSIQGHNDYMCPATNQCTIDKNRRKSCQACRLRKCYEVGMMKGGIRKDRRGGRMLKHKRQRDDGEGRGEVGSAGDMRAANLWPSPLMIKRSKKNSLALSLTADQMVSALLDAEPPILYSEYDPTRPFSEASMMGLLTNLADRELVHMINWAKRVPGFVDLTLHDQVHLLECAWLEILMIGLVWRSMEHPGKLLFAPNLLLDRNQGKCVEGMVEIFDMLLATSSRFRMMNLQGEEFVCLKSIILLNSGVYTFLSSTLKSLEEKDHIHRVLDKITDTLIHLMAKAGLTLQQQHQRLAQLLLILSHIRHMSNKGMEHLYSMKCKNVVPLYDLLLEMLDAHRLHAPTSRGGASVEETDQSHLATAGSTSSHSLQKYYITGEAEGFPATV

Experiment [17] has the same target. Kind of experiment: qHTS assay to identify small molecule agonists of the estrogen receptor alpha (ER-alpha) signaling pathway (AID 743075; calls by dose curve).
For experiment [18] the target is unchanged. Kind of experiment: qHTS assay to identify small molecule agonists of the estrogen receptor alpha (ER-alpha) signaling pathway using the BG1 cell line (AID 743079). Further: nearly all actives have a fitted effect of over 20% in size.
The nature of experiment [19]: qHTS assay to identify small molecule antagonists of the estrogen receptor alpha (ER-alpha) signaling pathway using the BG1 cell line (AID 743080; calls by dose curve;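 further: BG1 cells stimulated with 17beta-estradiol alongside compound; series mostly up to about 70 µM; nearly all actives have a fitted effect of over 25% in size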). Put shortly:
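Readout is ONE-Glo luminescence, taken 30 min at room temperature after reagent addition, preceded by a CellTiter-Fluor viability read; BG1-Luc-4E2 cells had received compound and 17beta-estradiol for 21.5 h at 37 C.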

Aromatase (Homo sapiens), sequence (P11511 whole entry, looked up): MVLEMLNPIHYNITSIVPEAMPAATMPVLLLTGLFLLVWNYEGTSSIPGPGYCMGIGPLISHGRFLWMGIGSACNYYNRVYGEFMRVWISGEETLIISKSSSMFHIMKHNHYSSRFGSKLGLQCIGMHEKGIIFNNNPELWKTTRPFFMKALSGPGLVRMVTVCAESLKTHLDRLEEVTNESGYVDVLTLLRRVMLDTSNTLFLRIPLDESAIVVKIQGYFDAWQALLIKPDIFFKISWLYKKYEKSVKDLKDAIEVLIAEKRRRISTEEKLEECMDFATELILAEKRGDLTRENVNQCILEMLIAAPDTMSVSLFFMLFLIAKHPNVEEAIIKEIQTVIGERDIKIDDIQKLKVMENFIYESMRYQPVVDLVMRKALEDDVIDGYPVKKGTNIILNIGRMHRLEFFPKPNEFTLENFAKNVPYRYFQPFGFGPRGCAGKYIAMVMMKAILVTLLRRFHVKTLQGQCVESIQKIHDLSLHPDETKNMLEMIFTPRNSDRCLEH

Turning to `CC(O)COc1ccccc1` (centres undefined), the Potency entry in experiment [1], in [2], in experiment [3], in experiment [4], in experiment [6] and in [8] was “inactive” in each case. Also, the Potency entry (in [9]; in experiment [10]; in [11]; in experiment [12]; in [15]; in the experiment with Aromatase (Homo sapiens)) was “inactive” in each case. Moreover, the compound was called inactive in [5], in experiment [7], in [13] and in experiment [14].
Take `Cc1cccc(C)c1O`: the Potency result in experiment [1], in experiment [2], in experiment [3], in experiment [4], in [6] and in [8] was “inactive” in each case. Also, the Potency entry in experiment [9], in [10], in experiment [11], in experiment [12], in experiment [16] and in experiment [17] was “inactive” each time. The Potency result (in [18]; in [19]; in experiment [15]; with Aromatase (Homo sapiens)) was “inactive” throughout. Besides, the compound was called inactive in [5], in experiment [7], in experiment [13] and in [14].
In the case of `Oc1cccc(O)c1`, the Potency entry in experiment [1], in experiment [2], in experiment [3], in [4], in [9] and in experiment [11] was “inactive” throughout. The Potency result in [12], in experiment [16], in experiment [17], in [18], in [19] and in experiment [15] was “inactive” in each case. Further, in the experiment with Aromatase (Homo sapiens), the Potency result was “inactive”. Also, the result in [5], in experiment [13] and in experiment [14] was inactive.
As to `CC(C)=CCC/C(C)=C/CO`, the Potency entry in [1], in [2], in experiment [3], in experiment [4], in experiment [9] and in experiment [11] was “inactive” throughout. For the same compound, the Potency entry in experiment [12] and in experiment [15] was “inactive” throughout. Besides, the result in experiment [5], in experiment [7], in experiment [13] and in experiment [14] was inactive.
As to `CC(=O)CCC(C)C`, the Potency entry in experiment [1], in experiment [2], in [3], in experiment [4], in experiment [9] and in [12] was “inactive” in each case. For the same compound, the Potency entry (in [16]; in experiment [17]; in experiment [18]; in experiment [19]; in experiment [15]; with Aromatase (Homo sapiens)) was “inactive” throughout. Besides, the outcome in [5], in experiment [13] and in experiment [14] was inactive.
For the compound `COC1=CC(=O)C[C@@H](C)[C@]12Oc1c(Cl)c(OC)cc(OC)c1C2=O`, the Potency result in experiment [1], in experiment [9], in experiment [17], in experiment [18], in [19] and in experiment [15] was “inactive” in each case. For the same compound, the Potency in experiment [2] was 26.6 µM (active) and 54 µM (active) and 27.3 µM (active); in [3], 30.4 µM (active) and 30.6 µM (active); in experiment [4], 30.4 µM (active) and 27.3 µM (active); in experiment [12] it was 11.9 µM (active) and 27.1 µM (active) and 27.3 µM (active); in experiment [16] it was 10.7 µM [inconclusive] (active) and 5.45 µM [inconclusive] (active) and 6.92 µM [inhibitor] (active). The compound was called inactive in experiment [5], in experiment [13] and in experiment [14].
On to `C[C@]12C[C@H](O)[C@H]3[C@@H](CCC4=CC(=O)CC[C@@]43C)[C@@H]1CC[C@@H]2C(=O)CO`, for which the Potency entry in experiment [1], in experiment [2], in [3], in experiment [9], in [11] and in experiment [12] was “inactive” each time. Also, the Potency result (in experiment [16]; in experiment [17]; in [18]; in [19]; in experiment [15]; in the experiment with Aromatase (Homo sapiens)) was “inactive” throughout. Besides, in experiment [4], the Potency was 48.6 µM (active). Moreover, the result in experiment [5], in [13] and in [14] was inactive.
